Screens: PubChem BioAssay, several laboratories
Shown are actives, neighbours in structure and some others; about 7.1% of the full set was active somewhere.
PTK2B oligo ant – antagonists of human Pyk2 oligomerization. Q14289. AID 1347419. Q293 cells, Pyk2 FERM NanoBiT luminescence; stronger effect = lower value. 99,000 tested, 0.83% active. z-score (the deposit names both 25 µM and 10 µM);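 active means Z-score of -3 or lower, scaled per plate to the spread of control and sample wells; inactive means z-score above -3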;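 further: negative z-score means lost luminescence so less FERM oligomerization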
Cav32 inh – human Cav3.2 channel inhibition, primary screen; AID 449739; Cav3.2-expressing cells, Fluo-4 calcium fluorescence FDSS; stronger effect = lower value; 100,000 tested, 4% active; B-score at 10 µM;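 active means single-dose well whose peak fluorescence ratio is a statistical outlier from its plate by either plate-standardised score or position-corrected B-score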
M1 ag – M1 muscarinic receptor agonism | CHO-M1 cells, Fluo-4 calcium fluorescence, agonist mode; stronger effect = higher value | B-score at 10 µM | 64,000 tested, 3% active;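 active means fluorescence rise, raw or as B-score row- and column-corrected plate score, outside the 99.7% band of its plate's samples, either direction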
M1 antag – blocks the rat M1 muscarinic receptor response to acetylcholine | P08482 | CHO-M1 cells, Fluo-4 calcium, ACh EC80 antagonist mode; stronger effect = lower value | B-score at 10 µM | 64,000 tested, 3.4% active | AID 628;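 active means calcium fluorescence response, raw or row-and-column corrected B-score, differing from the plate sample mean either way at a set confidence level, mostly lower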
M1 antag conf – confirmation of rat M1 muscarinic receptor antagonists; AID 677; shares compounds with M1 antag; calcium response (max-min fluorescence) at 10 µM; CHO-M1 cells, Fluo-4 calcium, ACh EC80 antagonism; stronger effect = lower value; 1,700 tested, 43% active;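 active means calcium response below the same-plate mean of wells given acetylcholine alone at its 80%-effect dose, minus 3 SD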
mGluR4 antag – acts on human mGluR4 in M1 antagonist selectivity test; shares compounds with M1 antag; CHO-mGluR4 calcium flux, Fluo-4 fluorescence, glutamate EC80; stronger effect = lower value; fluorescence response (max-min) at 10 µM; 1,700 tested, 0.9% active; AID 678;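 active means fluorescence response below the plate's average for near-maximal glutamate wells, less 3 SD of those wells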;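 further: raw unnormalized fluorescence span taken in the window right after glutamate addition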
A number is an active result.

`Oc1ccccc1-c1nc(NCCN2CCOCC2)c2ccccc2n1` gave PTK2B oligo ant inactive, Cav32 inh inactive, M1 ag inactive, M1 antag -2.8, M1 antag conf inactive and mGluR4 antag inactive.
Screening COCCn1c(SCC(=O)N2CCCc3ccccc32)nc2ccccc2c1=O returned PTK2B oligo ant inactive, Cav32 inh inactive, M1 ag inactive, M1 antag -1.91, M1 antag conf inactive and mGluR4 antag inactive.
`COCCCn1c(=N)c(C(=O)NCc2ccc3c(c2)OCO3)cc2c(=O)n3cccc(C)c3nc21` gave M1 ag inactive, M1 antag -7.1, M1 antag conf 90 and mGluR4 antag inactive.
Cc1ccc(C(=O)ON=C2CCN(c3ccc([N+](=O)[O-])cc3)CC2)cc1 was read as PTK2B oligo ant inactive and Cav32 inh inactive.
For CCCCS/C(=C(/C#N)C(N)=O)c1cc2c([nH]1)CCCC2 the results were PTK2B oligo ant inactive, Cav32 inh inactive, M1 ag inactive, M1 antag -6, M1 antag conf 140 and mGluR4 antag inactive.
`COc1ccc(N2CCN(S(=O)(=O)c3ccc(Br)s3)CC2)cc1` gave PTK2B oligo ant inactive, Cav32 inh inactive, M1 ag inactive, M1 antag -18, M1 antag conf inactive and mGluR4 antag inactive.
`COC(=O)c1sc2ccccc2c1NC(=O)c1cccs1` gave PTK2B oligo ant inactive, Cav32 inh inactive, M1 ag inactive, M1 antag -1.4, M1 antag conf 642 and mGluR4 antag inactive.
For CCOC(=O)c1cnc(-n2nc(C)cc2C)nc1NCc1ccccc1 the results were PTK2B oligo ant inactive, Cav32 inh inactive, M1 ag inactive, M1 antag -4.3, M1 antag conf 405 and mGluR4 antag inactive.
`C=CCn1c(=O)/c(=C\c2ccsc2)s/c1=C(/C#N)C(=O)NCCN1CCOCC1` gave PTK2B oligo ant inactive, Cav32 inh inactive, M1 ag inactive and M1 antag inactive.
Screening CC(=O)C1=C(Nc2ccc(C)cc2)CC(C)(O)C(C(C)=O)C1c1ccco1 (centres undefined) returned PTK2B oligo ant inactive, Cav32 inh inactive, M1 ag inactive, M1 antag -13.1, M1 antag conf inactive and mGluR4 antag inactive.
For Cc1cc(C(=O)NCCN2CCN(c3cccc(Cl)c3)CC2)n(-c2ccccc2)n1 the results were Cav32 inh inactive, M1 ag inactive and M1 antag inactive.
For CCCNS(=O)(=O)c1ccc(CCC(=O)N2CCC(C)CC2)cc1 the results were PTK2B oligo ant inactive, Cav32 inh inactive, M1 ag inactive, M1 antag -2, M1 antag conf inactive and mGluR4 antag inactive.
Screening CCn1c(=O)cc(SCC(=O)N2CCN(C3CCCCC3)CC2)c2ccccc21 returned PTK2B oligo ant inactive, Cav32 inh inactive, M1 ag inactive, M1 antag -5.1, M1 antag conf 256 and mGluR4 antag inactive.
Screening CCOC(=O)C1=C(C)OC(N)=C(C#N)C1c1cc2c(cc1Br)OCO2 (centres undefined) returned PTK2B oligo ant inactive, Cav32 inh inactive, M1 ag inactive, M1 antag -1.9, M1 antag conf 417 and mGluR4 antag inactive.
For CCOC(=O)c1ccc(Oc2nc(N(C)C)nc(N(C)C)n2)cc1 the results were PTK2B oligo ant inactive and Cav32 inh inactive.
`CC1(C)CC(NC(=O)C23CCC(C)(C(=O)C2)C3(C)C)CC(C)(C)N1` (centres undefined) gave PTK2B oligo ant inactive, Cav32 inh inactive, M1 ag inactive and M1 antag inactive.
CCOC(=O)N1CCC(N2Cc3cccc(C(=O)NC(C)c4ccc5c(c4)OCCO5)c3C2=O)CC1 (centres undefined) was read as Cav32 inh inactive, M1 ag inactive and M1 antag inactive.
Cc1nn(CC(=O)Nc2ccc3c(c2)nc(CCN2CCCCC2)n3C)c(=O)c2ccccc12 was read as PTK2B oligo ant inactive and Cav32 inh inactive.
CC1(C)Cc2nc3sc4c(SCC(=O)NCc5ccccc5)ncnc4c3cc2CO1 was read as PTK2B oligo ant inactive and Cav32 inh inactive.
For CCCn1c(=O)[nH]c(=O)c2c1nc(-c1ccccc1)n2CCN1CCOCC1 the results were PTK2B oligo ant inactive and Cav32 inh inactive.
Screening Cc1nn(C)c(C)c1CN(C)C(=O)c1cc2n(n1)C(C(F)(F)F)CC(c1cccs1)N2 (centres undefined) returned PTK2B oligo ant inactive, Cav32 inh inactive, M1 ag inactive, M1 antag -3.46, M1 antag conf inactive and mGluR4 antag inactive.
For N#Cc1cn(CCCOc2ccccc2)c2ccccc12 the results were PTK2B oligo ant inactive and Cav32 inh inactive.
CC(C)[C@H]1C=C(C(=O)O)O[C@@H](OCCCCO)C1 was read as Cav32 inh inactive.
`Cc1noc(C)c1COC(=O)c1cc(C)n(-c2ccccc2)c1C` gave PTK2B oligo ant -3.1, Cav32 inh -4.9, M1 ag inactive, M1 antag -2.7, M1 antag conf inactive and mGluR4 antag inactive.
Screening O=C(Nc1ccccc1)c1cccnc1N1CCOCC1 returned PTK2B oligo ant inactive, M1 ag inactive, M1 antag -3.3, M1 antag conf inactive and mGluR4 antag inactive.
Screening CCOC(=O)C(=Cc1ccc(-c2ccsc2C(=O)OC)o1)C(=O)OCC returned PTK2B oligo ant inactive and Cav32 inh inactive.
For N#Cc1nc(Cc2ccccc2)oc1NCCN1CCOCC1 the results were PTK2B oligo ant inactive, Cav32 inh inactive, M1 ag inactive and M1 antag inactive.
CC(=O)Nc1nc(C(=O)Nc2c(C)n[nH]c2C)cs1 was read as PTK2B oligo ant inactive, Cav32 inh inactive, M1 ag inactive, M1 antag -2.9, M1 antag conf inactive and mGluR4 antag inactive.
Screening C#CCOC(=O)CCCNc1ccc([N+](=O)[O-])cc1[N+](=O)[O-] returned PTK2B oligo ant inactive and Cav32 inh inactive.
For NC(=O)NCC12CC3CC(CC(C3)C1)C2 the results were PTK2B oligo ant inactive, Cav32 inh inactive, M1 ag inactive, M1 antag -2.9, M1 antag conf inactive and mGluR4 antag inactive.
Screening COc1ccc2cc(CN(Cc3cccnc3)S(=O)(=O)c3ccccc3)c(=O)[nH]c2c1 returned PTK2B oligo ant inactive, Cav32 inh inactive, M1 ag inactive, M1 antag -2.4, M1 antag conf inactive and mGluR4 antag inactive.
`CCOCCCNC(=O)NC12CC3CC(CC(C3)C1)C2` gave PTK2B oligo ant inactive, Cav32 inh inactive, M1 ag inactive, M1 antag -5.1, M1 antag conf inactive and mGluR4 antag inactive.
Cc1nc(C(=O)NCc2ccccc2)sc1C1(C)CC(c2ccccc2)=NO1 (centres undefined) was read as Cav32 inh inactive.
For COc1ccc(S(=O)(=O)NC(CC(=O)N2CCc3ccccc32)c2ccco2)cc1 (centres undefined) the results were PTK2B oligo ant inactive and Cav32 inh inactive.
`CN(C)c1ccc(C=C2C(=O)OC(C)(C(C)(C)C)OC2=O)cc1` (centres undefined) gave PTK2B oligo ant inactive and Cav32 inh inactive.
